High-throughput results: PubChem, National Center for Advancing Translational Sciences (NCATS)
PI5P4K alpha inh – inhibitors of human PI5P4K alpha; P48426; PI5P4Kalpha enzyme, ADP-Glo luminescence, 60 min; stronger effect = lower value; max response, %; actives 1.2% (n = 330,000); AID 652105; active = max response of -50% or lower; inconclusive = between -30% and -50%; inactive = -30% or higher; note: value at the top dose of about 77 µM; % is set by controls: 0 for no effect and ±100 for the full control effect
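PI5P4Kalpha ADP-Glo assay; 5 microM ATP final; 60 min RT reaction; HEPES pH 7.4/EGTA/CHAPS, 5% DMSO; controls lacking substrate or enzyme; luminescent end-point.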
Pol eta inh – inhibitors of human DNA polymerase eta | Q9Y253 | recombinant Pol eta, fluorescent DNA replication assay | Potency, µM (titrated, usually from 114 µM), for inactives: at the highest dose activity change, negative = inhibition, usual class: inhibitors | actives 1.2% (n = 390,000) | AID 588591; note: potency is the fitted concentration of half-maximal effect; % is set by controls: 0 for no effect and ±100 for the full control effect
Target sequence (Q9Y253 whole entry, looked up): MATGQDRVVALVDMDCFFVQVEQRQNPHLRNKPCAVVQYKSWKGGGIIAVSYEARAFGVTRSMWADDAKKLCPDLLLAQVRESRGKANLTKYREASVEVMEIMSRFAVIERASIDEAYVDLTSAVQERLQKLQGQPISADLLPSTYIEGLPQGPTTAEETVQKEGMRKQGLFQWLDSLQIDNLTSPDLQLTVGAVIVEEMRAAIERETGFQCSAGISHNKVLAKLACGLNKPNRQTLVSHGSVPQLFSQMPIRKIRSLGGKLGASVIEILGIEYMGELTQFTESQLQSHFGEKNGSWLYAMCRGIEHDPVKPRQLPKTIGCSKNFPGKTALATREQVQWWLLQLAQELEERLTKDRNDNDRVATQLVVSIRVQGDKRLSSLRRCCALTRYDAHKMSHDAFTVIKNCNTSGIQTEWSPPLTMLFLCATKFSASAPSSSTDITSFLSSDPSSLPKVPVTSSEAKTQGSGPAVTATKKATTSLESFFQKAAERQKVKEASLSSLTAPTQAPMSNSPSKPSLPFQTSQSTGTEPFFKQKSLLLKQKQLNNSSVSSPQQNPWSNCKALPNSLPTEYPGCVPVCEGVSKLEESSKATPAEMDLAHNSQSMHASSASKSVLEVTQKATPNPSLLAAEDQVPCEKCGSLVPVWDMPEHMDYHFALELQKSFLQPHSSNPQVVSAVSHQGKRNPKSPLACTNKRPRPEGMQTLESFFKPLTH
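Pol eta (10 nM) was preincubated with compounds for 15 min at room temperature, after which fluorescent replication substrate (50 nM final) was added to start the reaction. Fluorescence was read kinetically at 0 and 10 min.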
Pol iota inh – DNA polymerase iota (human) inhibition; Potency, µM (titrated, usually from 115 µM), for inactives: at the highest dose activity, negative = inhibition, most hits filed as inhibitors; Pol iota fluorescent replication assay, 10 min; AID 588590; Q9UNA4; actives 1% (n = 390,000); note: potency is the fitted concentration of half-maximal effect
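Pol iota at 10 nM preincubated 15 min with compounds at room temperature; reaction started with fluorescent substrate, 50 nM final. Fluorescence read kinetically at 0 and 10 min; buffer-only wells as negative control.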
POLB inh – blocks human DNA polymerase beta activity; actives 1.3% (n = 340,000); Potency, µM (top dose mostly 114 µM), for inactives: at the top dose activity change, negative = inhibition, actives largely listed as inhibitors; Pol beta primer extension/strand displacement, fluorescence kinetic; P06746; AID 485314; note: potency is the fitted concentration of half-maximal effect; % is set by controls: 0 for no effect and ±100 for the full control effect
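Homogeneous kinetic assay of primer extension and strand displacement by 10 nM Pol beta, preincubated 15 min at room temperature with compound before 50 nM substrate (final) was added. Read at 0 and 10 min; four-parameter Hill fit.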
POLK inh – blocks human DNA polymerase kappa activity | purified Pol kappa, fluorescent DNA synthesis assay, 10 min | Potency, µM (titrated, usually from 107 µM), inactives show top-dose activity, negative = inhibition, hits mostly inhibitors | actives 0.53% (n = 400,000) | AID 588579; note: potency is the fitted concentration of half-maximal effect; % is set by controls: 0 for no effect and ±100 for the full control effect
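10 nM Pol kappa was preincubated with compounds for 15 min at room temperature. Reaction started with 50 nM (final) substrate. Fluorescence read kinetically at 0 and 10 min.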
FEN1 inhibitor – human FEN1 inhibition; P39748; Recombinant FEN1 flap cleavage, fluorescence, 15 min; Potency, µM (doses to about 114 µM), without a hit: top-dose activity change, negative = inhibition, usual class: inhibitors; actives 0.35% (n = 390,000); AID 588795; note: potency is the fitted concentration of half-maximal effect; % is set by controls: 0 for no effect and ±100 for the full control effect; nearly all actives have a fitted effect of over 65% in size
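Nuclease activity of 10 nM FEN1 was measured after 15 min of room-temperature exposure to titrated compounds, by adding 50 nM flap substrate and reading plates at 0 and 15 min.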
Active calls of the source: *; ? = inconclusive; · = no result shown; [ ] = remark or other dose. Shown are actives, neighbours in structure and some others; about 2.8% of the full set was active somewhere. Unless noted, calls come from the whole dose curve; as a rule, active = well fitted curve in the direction sought with a large enough effect; inconclusive = small, poorly fitted or top-dose-only effect, or another doubt; inactive = no such curve, though single readings can be large; an effect the other way counts as inactive or inconclusive.

SMILES	PI5P4K alpha inh	Pol eta inh	Pol iota inh	POLB inh	POLK inh	FEN1 inhibitor
Cn1cccc1-c1cc(C(=O)N/N=C/C=C/c2ccccc2)[nH]n1	-23.7	-4.8%	?	10µM*	?	-21.6%
CCC(C)NC(=O)CSc1nnc(-c2ccc(C)cc2)c(-c2ccc(C)cc2)n1 (centres undefined)	·	-3.7%	5.6%	25.5%	-11.1%[60.1 µM]	-14.1%
CC(C)S(=O)(=O)C1=NSC2=NC(=O)/C(=C\c3ccc(OC(=O)c4ccco4)cc3)C(=N)N21	-76.1*	?	13.4%	22.8%	-0.6%	-4.1%
COc1cccc(-c2cn3c(n2)sc2cc(C(=O)NCc4ccccc4F)ccc23)c1	·	-2.1%	?	-9.9%	2.0%	1.8%
CCSc1nc(-c2ccco2)ccc1C#N	-72.9*	?	?	?	-31.7%	-0.3%
C=CCNC(=S)N1CCN(C2CCCCC2)CC1	-2.9	-5.3%	53.0%	-10.4%	-6.7%	2.6%
CC(C)(C)n1ncc2c(=O)n(Cc3ccc(C#N)c(F)c3)cnc21	·	·	10.5%	·	6.2%	-2.6%
CCCCCOc1ccc(C2C(C(=O)c3ccc(C)o3)=C(O)C(=O)N2c2cc(C)on2)cc1 (centres undefined)	-55.2*	-25.0%	12.0%	-9.0%	5.9%	3.9%
NC1=NC(=O)/C(=C\c2ccc(-c3ccccc3[N+](=O)[O-])o2)S1	·	·	20µM*	·	?	?
O=C(COC(=O)c1ccc(S(=O)(=O)N2CCOCC2)cc1)Nc1ccccc1OC(F)F	0.8	-9.1%	-7.4%	·	-15.5%	-4.2%
N#Cc1c(-c2cccs2)nc(SCC(=O)c2cccs2)[nH]c1=O	-70.2*	?	?	0.8%	-26.0%	-15.2%
Cc1ccc(C)c(NC(=O)CSc2ncc(S(=O)(=O)c3ccc(C)c(Cl)c3)c(=O)[nH]2)c1	·	-7.3%	-4.5%	-12.4%	-1.5%[60.1 µM]	-10.4%
O=C(NNC(=O)c1cccc(-n2cccc2)c1)c1ccc(F)cc1	-67.7*	14.1µM*	50.1µM*	·	?	-16.8%
COc1ccc(C2CC(=O)N3CN(Cc4ccco4)CSC3=C2C#N)cc1 (centres undefined)	·	-9.9%	?	?	-4.4%	3.1%
O=C(Nc1nccs1)c1cc(-c2ccccn2)nc2c(Cl)cccc12	-21.8	?	25.1µM*	?	-33.5%	?
Cc1ccc2c(c1)c1c(c(=O)n(-c3cccc(Cl)c3)c(=O)n1CC(=O)c1ccc(Cl)cc1)n2C	·	-13.7%	79.4µM*	16.9%	1.2%	48.8%
COc1ccc(Cl)cc1NC(=O)c1cc(C)nc2c1c(C)nn2-c1ccccc1	·	-10.1%	11.5%	-12.1%	-11.1%	11.7%
CC1CC(C)CN(CC(O)COCc2ccccc2F)C1 (centres undefined)	1.7	-14.1%	-1.3%	24.2%	5.9%	0.5%
O=C(Nc1cc(S(=O)(=O)N2CCOCC2)ccc1N1CCCCC1)c1ccccc1	-7.0	-19.3%	-11.7%	·	-7.2%	-10.2%
COc1cc(/C=N/n2c(-c3ccccc3)n[nH]c2=S)cc(OC)c1O	-21.5	-21.4%	13.8%	-16.4%	-11.0%	2.4%
CN(C)CCNC(=O)CN1C(=O)COc2ccc(S(=O)(=O)N3CCCC3)cc21	·	-7.3%	23.1%	-1.0%	-2.4%	-4.0%
O=[N+]([O-])c1ccc(N=Nc2c(O)[nH]c3ccc(F)cc23)cc1	-4.1	?	28.2%	50.1µM*	-2.5%	-15.7%
O=c1sc2ccccc2c(=O)n1Cc1ccccc1F	5.8	-7.4%	23.1%	2.1%	-6.4%	5.8%
COc1ccccc1CNC(=O)COC(=O)c1cnccn1	3.4	-8.8%	?	67.5%	2.6%	44.3%
O=C(Nc1nnc(SCc2ccc(F)cc2)s1)c1ccc2ncsc2c1	?	-6.1%	3.16µM*	2.5%	1.0%	?
COc1ccc(NC(=O)CSc2oc(-c3ccc(F)cc3)nc2S(=O)(=O)c2ccc(C)cc2)c(OC)c1	·	?	?	?	-3.9%	-5.7%
